Assay results from PubChem BioAssay (EPA / NIEHS).
“And” between values parts separate entries of the source, which are not always exact repeats. Equal entries are not always repeated. Some structures have more than one record in an assay (separate samples or runs), and their calls can disagree. The source made the active and inactive calls. Rule for the calls: active = hit-call score of the fitted dose curve at least 0.9, where 1 is the maximum; inactive = score below 0.9.

How the values were obtained:
[1] = read-out: Collagen IV, COL4A1 (gene 1282); assay: BSK_MyoF_CollagenIV: BioMAP Diversity Plus: MyoF Assay for Collagen IV Biomarker Activity (AID 2284247); settings: primary human lung fibroblasts
Method in brief: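 Primary human lung fibroblasts were exposed to test chemicals and sampled 24 h after dosing. Collagen IV levels were measured by ELISA and fitted in the positive direction against DMSO as negative control and baseline.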

[2] = read-out: Monokine induced gamma interferon (MIG), CXCL9 (gene 4283); assay: BSK_KF3CT_MIG: BioMAP Diversity Plus: KF3CT Assay for Monokine induced gamma interferon (MIG) Biomarker Activity (AID 2284248); settings: primary human keratinocytes with fibroblasts
Method in brief: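 MIG in dosed human skin co-cultures was measured by ELISA at 24 h, relative to DMSO.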

[3] = read-out: Vascular cell adhesion molecule 1 (VCAM1), VCAM1 (gene 7412); assay: BSK_BF4T_VCAM1: BioMAP Diversity Plus: BF4T Assay for Vascular cell adhesion molecule 1 (VCAM1) Biomarker Activity (AID 2284249); settings: primary human bronchial epithelial cells with fibroblasts
Method in brief: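 Human bronchial epithelial cell and dermal fibroblast co-culture exposed 24 h. VCAM-1 measured by ELISA; parallel SRB total-protein staining for cytotoxicity. Fitted in positive direction relative to DMSO.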

[4] = read-out: Collagen I, COL1A1 (gene 1277); assay: BSK_hDFCGF_CollagenI: BioMAP Diversity Plus: hDFCGF Assay for Collagen I Biomarker Activity (AID 2284250); settings: primary human foreskin fibroblasts
Method in brief: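 Primary human foreskin fibroblasts (hDFCGF system) exposed to chemical for 24 h; Collagen I measured by ELISA. Activity fitted in the positive direction relative to DMSO baseline, with SRB total-protein staining in parallel cultures for overt cytotoxicity.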

[5] = read-out: Interferon-inducible T-cell alpha chemoattractant (ITAC), CXCL11 (gene 6373); assay: BSK_hDFCGF_ITAC: BioMAP Diversity Plus: hDFCGF Assay for Interferon-inducible T-cell alpha chemoattractant (ITAC) Biomarker Activity (AID 2284251); settings: primary human foreskin fibroblasts
Method in brief: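 ELISA readout of I-TAC after 24 h chemical exposure; human dermal foreskin fibroblast primary cells. Positive-direction fitting vs DMSO baseline. Parallel SRB total-protein staining (0.1% SRB after 10% TCA fixation, 560 nm) flags cytotoxicity.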

[6] = read-out: Plasminogen activator inhibitor-1 (PAI1), SERPINE1 (gene 5054); assay: BSK_KF3CT_PAI1: BioMAP Diversity Plus: KF3CT Assay for Plasminogen activator inhibitor-1 (PAI1) Biomarker Activity (AID 2284252); settings: primary human keratinocytes with fibroblasts
Experimental: (§1) BSK_KF3CT is a cell-based, multiplexed-readout assay that uses keratinocytes and foreskin fibroblasts, a human skin primary cell co-culture, with measurements taken at 24 hours after chemical dosing in a 96-well plate.BSK_KF3CT_PAI1 is an assay component measured in the BSK_KF3CT assay. It measures PAI-1 antibody related to regulation of gene expression using ELISA technology.Data from the assay component BSK_KF3CT_PAI1 was analyzed at the endpoint, BSK_KF3CT_PAI1, in the positive analysis fitting direction relative to DMSO as the negative control and baseline of activity. Using a type of binding reporter, gain or loss-of-signal activity can be used to understand protein changes. […]
(§2) The levels of cell surface (or secreted, indicated by the prefix "s") biomarker endpoints were measured by ELISA. Overt cytotoxicity to cells in confluent adherent cultures (all systems other than the BT system) was assessed by measuring total protein levels using sulforhodamine B (SRB) staining in parallel cultures at the time of biomarker measurements, indicated as SRB endpoints. For proliferation assays for adherent cell types, individual cell types are cultured at sub-confluence and relative cell numbers quantified by SRB staining at time points optimized for each system (48 h: 3C and CASM3C systems; 72 h: BT and HDF3CGF systems; 96 h: SAg system). […] Plates were read after 6 h.

[7] = read-out: Monocyte Chemoattractant Protein-1 (MCP1), CCL2 (gene 6347); assay: BSK_IMphg_MCP1: BioMAP Diversity Plus: IMphg Assay for Monocyte Chemoattractant Protein-1 (MCP1) Biomarker Activity (AID 2284253); settings: primary human endothelial cells with macrophages
Method in brief: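 Human venular endothelial cells co-cultured with macrophages; MCP-1 measured by ELISA 24 hours post-dose and fitted against DMSO. Cytotoxicity monitored by SRB total-protein staining in parallel cultures.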

[8] = read-out: Interleukin-8 (IL8), CXCL8 (gene 3576); assay: BSK_KF3CT_IL8: BioMAP Diversity Plus: KF3CT Assay for Interleukin-8 (IL8) Biomarker Activity (AID 2284254); settings: primary human keratinocytes with fibroblasts
Experimental: as §1, with “plate.BSK_KF3CT_IL8” for “plate.BSK_KF3CT_PAI1”, “IL-8” for “PAI-1”, “BSK_KF3CT_IL8” for “BSK_KF3CT_PAI1”, “BSK_KF3CT_IL8,” for “BSK_KF3CT_PAI1,”
as §2

[9] = read-out: Macrophage Inflammatory Protein-1 Alpha (MIP1a), CCL3 (gene 6348); assay: BSK_IMphg_MIP1a: BioMAP Diversity Plus: IMphg Assay for Macrophage Inflammatory Protein-1 Alpha (MIP1a) Biomarker Activity (AID 2284255); settings: primary human endothelial cells with macrophages
Method in brief: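 Co-culture of human venular endothelial cells and macrophages exposed to compounds for 24 h; MIP-1a measured by ELISA relative to DMSO. Cytotoxicity assessed in parallel cultures by sulforhodamine B total-protein staining at 560 nm.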

[10] = read-out: Plasminogen activator inhibitor-1 (PAI1), SERPINE1 (gene 5054); assay: BSK_MyoF_PAI1: BioMAP Diversity Plus: MyoF Assay for Plasminogen activator inhibitor-1 (PAI1) Biomarker Activity (AID 2284256); settings: primary human lung fibroblasts;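 for outcome: PAI-1 read 24 h after compound addition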
Method in brief: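 In this multiplexed primary-cell system, fibroblasts from human lung received compound for 24 h before ELISA detection of PAI-1; overt toxicity was checked by SRB (0.1%, TCA-fixed, 560 nm) in parallel wells.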

Compound	outcome [1]	outcome [2]	outcome [3]	outcome [4]	AC50 [5]	outcome [5]	AC50 [6]	outcome [7]	outcome [8]	outcome [9]	outcome [10]	AC50 [10]	AC50 [1]	outcome [6]
O=S(=O)(O)C(F)(F)C(F)(F)C(F)(F)C(F)(F)C(F)(F)C(F)(F)C(F)(F)C(F)(F)F	inactive	inactive	inactive	inactive	30 µM (active) and 38.1 µM (active)	inactive	24.4 µM (active) [middle of 4 runs]	inactive	inactive	inactive	inactive	–	–	–
ClC1C(Cl)C(Cl)C(Cl)C(Cl)C1Cl (centres undefined)	inactive	–	–	–	–	–	–	–	–	–	inactive	295 nM (active)	–	–
O=C(O)C(F)(F)C(F)(F)C(F)(F)C(F)(F)C(F)(F)C(F)(F)C(F)(F)F	–	inactive	inactive	inactive	–	inactive	–	inactive	inactive	inactive	inactive	–	31.6 µM (active) [middle of 4 runs]	inactive
